Test results reported in PubChem BioAssay (NCI).
The panel holds about 83,000 compounds, 20% with a hit somewhere; the sample as a whole holds those more often.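 Each cell line was grown in a 96-well plate and treated with one concentration of compound for 48 hours. Values below 10 were considered active.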 Unmarked numbers belong to inactive results. Activity calls are given as the source filed them.

Key:
Experiment in all cases: NCI-60 one-dose screen, 48 h (100 = growth as untreated, 0 = no growth, -100 = all killed)
Settings in all cases: 10 µM unless noted
[1] = test system: SR leukemia
[2] = test system: RPMI-8226 leukemia
[3] = test system: OVCAR-8 ovarian
[4] = test system: OVCAR-5 ovarian
[5] = test system: OVCAR-4 ovarian
[6] = test system: SK-OV-3 ovarian
[7] = test system: IGROV1 ovarian
[8] = test system: OVCAR-3 ovarian
[9] = test system: HS 578T breast
[10] = test system: NCI/ADR-RES ovarian
[11] = test system: T-47D breast
[12] = test system: BT-549 breast
[13] = test system: MDA-MB-435 melanoma
[14] = test system: SW-620 colon
[15] = test system: MCF7 breast
[16] = test system: HCT-116 colon
[17] = test system: HCC-2998 colon
[18] = test system: KM12 colon

SMILES	growth [1]	growth [2]	growth [3]	growth [4]	growth [5]	growth [6]	growth [7]	growth [8]	growth [9]	growth [10]	growth [11]	growth [12]	growth [13]	growth [14]	growth [15]	growth [16]	growth [17]	growth [18]
CCOC(=O)C1=C(C)NC(=O)NC1c1c(Cl)n(CCCl)c2ccccc12 (stereo not given)	102%	77.3%	96.7%	101%	112%	104%	103%	98.5%	93.1%	97.1%	101%	92%	101%	96.8%	98.7%	95.1%	96.3%	97.4%
O=C(Nc1cccc2ccccc12)NC1CC1	109%	105%	101%	110%	102%	97.1%	122%	114%	108%	111%	91.5%	91.1%	113%	105%	87%	103%	111%	115%
CN(C)c1ccc(-c2c(C#N)c(N)nn2C(=O)c2ccc(NC(=O)c3ccccn3)cc2)cc1	98.6%	95.5%	98.3%	95.7%	105%	108%	79.1%	102%	93.9%	96.4%	101%	97.8%	98.2%	92.8%	92.5%	90.8%	95.2%	88%
Cn1ccnc1C(=O)/C=C/c1ccc(CC(=O)Nc2cc(C(F)(F)F)cc(C(F)(F)F)c2)cc1	39.4%	55%	41%	83.8%	78.8%	109%	71.4%	62.6%	66.6%	65.3%	52.1%	80.3%	68.5%	70.5%	30.8%	51.6%	83.6%	63%
O=C(Nc1ccccc1O)c1ccc(CNC(=O)c2sccc2Nc2ccnc(C(F)(F)F)c2)cc1	36.2%	24.3%	35.8%	45.6%	48.3%	57.2%	41%	41.3%	14.6%	24.1%	40.1%	59.5%	39.3%	41.9%	30.1%	26.3%	65.4%	60.9%
C=C1C(=O)O[C@H]2[C@H]1CC/C(COC(=O)c1cc3ccccc3s1)=C\CC[C@@]1(C)O[C@@H]21	-1.95% (active)	-25.3% (active)	-12% (active)	-57.3% (active)	-62% (active)	85.3%	-66% (active)	-69% (active)	-17.7% (active)	1.73% (active)	-50.2% (active)	-59% (active)	-71% (active)	-67.4% (active)	-41.9% (active)	-83.8% (active)	-76.6% (active)	-59.7% (active)
C#CCOc1cccc(Nc2ncnc3ccc(NC(=O)C=C)cc23)c1	21.1%	35.7%	32.4%	52.6%	59.3%	-3.78% (active)	-6.06% (active)	19.2%	42.4%	36.1%	39%	19.5%	43.8%		47.6%	32.8%	84.6%	60.4%
S=c1sc2c(Cl)nc(-c3cccnc3)nc2n1-c1ccccc1	-27.2% (active)	-3.47% (active)	18%	125%	70.6%	87.9%	-60.2% (active)	52.2%	55.9%	60.2%	-14.5% (active)	27.9%	41.2%	0.199% (active)	3.63% (active)	1.57% (active)	39.6%	46.3%
O=C(c1nn(-c2ccccc2)c2c1CC(NCc1ccc(F)cc1)CC2)N1CCCCC1 (stereo not given)	94.6%	110%	97%	103%	99.2%	103%	97.7%	104%	107%	93.9%	93.6%	84.6%	98.9%	110%	88.1%	90.5%	104%	102%
CCOC(=O)C#Cc1c(C(=O)OCC)nnn1Cc1ccc([N+](=O)[O-])cc1	-10.7% (active)	11.4%	63.3%	97.3%	51.2%	105%	89.6%	7.55% (active)	91.2%	96.3%	23.8%	80.2%	75.2%	-40.5% (active)	6.62% (active)	43.4%	81.1%	92%
COc1cc(-c2nc3sccn3c2-c2ccnc(NCCNS(=O)(=O)c3ccccc3)n2)ccc1F	45.3%	31%	46.1%	113%	52.3%	52.5%	43.1%	74.9%	69.6%	47%	14.3%	67.8%	26%	86.4%	37.9%	42.6%	96.5%	17.1%
COC(=O)[C@]12CCC(C)(C)C[C@H]1[C@H]1/C(=N/OCCc3nn[nH]n3)C[C@@H]3[C@@]4(C)CC[C@H](OC(C)=O)C(C)(C)[C@@H]4CC[C@@]3(C)[C@]1(C)CC2	31.8%	22.6%	29.7%	74.4%	25.3%	58.7%	30.9%	31.8%	48.3%	30.1%	26%	34.9%	31.4%	41.9%	20.9%	24.7%	54.7%	36.5%
O=c1c2cccc3c(N4CCCC4)ccc(c32)c2nc3ccccc3n12	20.2%	75.7%	66%	106%	78.8%	79.1%	57.1%	98.2%	67.2%	83%	72.2%	71.2%	103%	59.5%	50.1%	54.7%	70.3%	87.9%
O=C1C(=O)N(Cc2ccc(-c3ccccc3)cc2)c2ccc(OC(F)(F)F)cc21	2.04% (active)	-5.6% (active)	23.6%	37.3%	36.3%	98.1%	36%	24.7%	11.2%	32.6%	49.7%	0.708% (active)	38%	23.5%	11.6%	9.92% (active)	36.6%	12.5%
C=CC(=O)N1CCN(c2cccc(Oc3nccc(Nc4nnc(-c5ccc(Br)cc5)s4)n3)c2)CC1	29.9%	50.4%	66%	89.9%	88.9%	80.2%	55.9%	19.2%	67.5%	48.4%	63.6%	67.1%	-5.55% (active)	35.2%	35.9%	58.4%	89.9%	43.8%
Nc1c(C(=O)Nc2ccccc2F)sc2nc3c(cc12)CCCC3	13.3%	28%	40.7%	74.7%	54%	26.6%	58.9%	4.6% (active)	48.9%	24.7%	41.9%	56.8%	-7.54% (active)	25.3%	18%	23.7%	57.7%	27.6%
Cc1cc(N2CCN(CCNc3ccnc4cc(Cl)ccc34)CC2)nc(N2CCOCC2)n1	3.62% (active)	35.3%	74.1%	92.9%	53.8%	85.2%	66%	73.1%	85.8%	66.1%	55.9%	74.2%	80.1%	79.4%	53.3%	38.5%	37.4%	76.6%
